In all, about 48,000 compounds went through this assay and about 13,000 (27%) showed an effect of 50% or more. The list shows a part of the results.

Experimental findings from ChEMBL document CHEMBL3988442, “University of Dundee, Small-Polar-MMV Screening Library” (2021) are described below.

The assay relates to Wolbachia pipientis. The experiment in a line: Anti-Wolbachia Cell-Based Screen. The format is functional. The arrangement: scale not given: in the data most compounds retested in dose-response had high values. To be noted: 5 µM.
With `COc1cccc(CNC2CCc3ccc(C)cc32)n1` (stereo not given), the “Percent Effect” value came out at 12.65%.

Regarding `CCN(C(=O)CSc1ccc(C(F)(F)F)cn1)C1CC1`, the “Percent Effect” value was -14.79%.

As to `Cc1c(C(=O)N2CCCC(O)(CN(C)C)CC2)c2cc(O)ccc2n1C` (stereo not given), the “Percent Effect” value is -7.516%.

Take `CC(C)(C)c1cc(NC(=O)CN2CCCC(Cn3cncn3)C2)on1` (stereo not given): the “Percent Effect” value is given as 1.148%.

For `CC(C)C(=O)NCc1ccnc(Oc2ccc(F)cc2)c1`, the “Percent Effect” value is given as -7.223%.

Consider `CCN(CC)[C@@H]1CN(Cc2cnn(C)c2)[C@@H]2COC[C@H]12`, for which the “Percent Effect” value was 6.266%.

As to `CCSc1ncc(CN2CCN(c3nc(C)cnc3C)CC2)cn1`, the “Percent Effect” value was -7.047%.

`CC(C)Sc1ccc(C(C)NC(=O)Cn2cccnc2=O)cc1` (stereo not given): the “Percent Effect” value is recorded as -6.353%.

Consider `Cc1cccc(Nc2ccc(C3CCN(Cc4ncc[nH]4)CC3)nc2)n1`, for which the “Percent Effect” value was found to be 108.6%.

For `N#Cc1ccccc1OCCN1CCCCC1Cn1cncn1` (stereo not given), the “Percent Effect” value is reported as -1.923%.

`O=C(C1SCCc2sccc21)N1CC(O)C1` (stereo not given): the “Percent Effect” value is listed as -8.874%.

With `Cc1ccc(N2CCCC(NCc3sccc3C)C2)nn1` (stereo not given), the “Percent Effect” value is given as 101%.

As to `COc1ccc(Br)cc1NCC(=O)NC(C)(C#N)C1CC1` (stereo not given), the “Percent Effect” value is listed as 14.48%.

Take `CC(C)c1nnc(CNc2ccc(SC(F)(F)F)cc2)o1`: the “Percent Effect” value was determined as -0.02401%.

For the compound `O=C(O)C1c2nc[nH]c2CCN1CC(c1ccccc1)c1ccccc1` (stereo not given), the “Percent Effect” value is -19.87%.

With `Cc1ccc(S(=O)(=O)Cc2nsc(N(C)C)n2)c(C)c1`, the “Percent Effect” value is -1.61%.

In the case of `CN(Cc1n[nH]c(=O)n1Cc1ccco1)S(C)(=O)=O`, the “Percent Effect” value is reported as 13.53%.

Consider `COCC1CN(Cc2cccnc2OC)Cc2cnn(C)c21` (stereo not given), for which the “Percent Effect” value is on record as -15.02%.

Take `CCn1cc(C(=O)NCC(OC)c2cccc(Cl)c2)cn1` (stereo not given): the “Percent Effect” value was 4.602%.

Take `Cc1cc(NC(=O)N2CCN(C)CC2C)n(Cc2ccccc2)n1` (stereo not given): the “Percent Effect” value is reported as -3.69%.

On to `CCCc1nc(C)c(C(=O)Nc2cccc(C)n2)s1`, for which the “Percent Effect” value was found to be 125.8%.

`O[C@@H]1CN(c2nc3ccccc3o2)CC[C@H]1c1ccc2c(c1)OCO2`: the “Percent Effect” value worked out at 107.9%.

For the compound `CCS(=O)(=O)NCCCNC1CSCCc2ccccc21` (stereo not given), the “Percent Effect” value is recorded as 1.268%.

In the case of `CC1CN(C)CCN1C(=O)c1ccn(-c2ccccc2Cl)n1` (stereo not given), the “Percent Effect” value is 97.32%.

For the compound `COCC(=O)NC[C@H]1CC[C@H](c2nnc(-c3cccnc3)o2)CC1`, the “Percent Effect” value came out at 199.6%.

Turning to `CN1C(=O)C2(CCN(S(C)(=O)=O)CC2)c2cc(F)ccc21.Cl`, the “Percent Effect” value is -38.1%.

Regarding `COC(=O)CCNC(=O)c1c[nH]cc1-c1ccccc1OC`, the “Percent Effect” value is 1.896%.

As to `N[C@@H]1c2ccccc2C2(CCN(C(=O)c3ccccc3O)CC2)[C@H]1O`, the “Percent Effect” value is listed as 0.509%.

For the compound `NC(=O)c1c[nH]nc1NC(=O)c1cccc(Cl)c1`, the “Percent Effect” value is 101.4%.

Take `Cc1nnc(N2CC[C@@H](OCC3CC3)[C@@H](Cc3ccccc3)C2)s1.O=C(O)C(F)(F)F`: the “Percent Effect” value was 4.615%.
